Results: PubChem BioAssay AID1347046 (National Center for Advancing Translational Sciences (NCATS), 2019)
Screen size: about 1,400 compounds; about 940 (67%) were called active. Another 27% or so got no clear call; they are omitted. Calls follow the shape of the full dose curve. The set was probably picked from earlier hits. A selection follows.

The compounds below were run against Atrial natriuretic peptide receptor 2 (Homo sapiens) (UniProt P20594) (assay: Natriuretic polypeptide receptor (hNpr2) antagonism - Subtype selectivity assay). Conditions: HEK293 hNpr2 GloSensor cGMP luminescence, CNP-stimulated; series mostly up to 57.6 µM.
Protocol: F. Fan, B. F. Binkowski, B. L. Butler, P. F. Stecha, M. K. Lewis, K. V. Wood, Novel genetically encoded biosensors using firefly luciferase. ACS Chem Biol 3, 346-351 (2008).
PROTOCOL TABLE (as described by Inglese J, Shamu CE and Guy RK. 2007) SEQUENCE No. (e.g., 1, 2, 3, etc.); PARAMETER (e.g., Cells, Incubation, Reagent, etc.); VALUE and DESCRIPTION. 1. Cells. Seed 1500 HEK293 cGMP-sensor cells expressing hNpr2 per well in 4uL into Greiner 1536-well white/solid bottom high base, TC plates. 2. Incubation. Incubate plated cells at 37C in 5% CO2, 95% RH overnight. 3. Reagent. Add 1uL per well GloSensor reagent from Promega (2% final concentration) or CO2 independent media vehicle control to respective columns of Greiner 1536-well plates. 4. Incubation. Incubate plated cells at ambient temperature for 2 h., protect from light. 5. Compounds. Library compounds and DMSO vehicle control added at 23nL per well, transferred by Pin Tool. 6. Incubation. Incubate plated cells for 30 min. at ambient temperature, protect from light. 7. Detector. GloSensor baseline pre-read luminescence measured using CCD-based camera (Viewlux). 8. Compound. Add 1uL of hNppC peptide to 1 nM final concentration to stimulate hNpr2 or CO2 independent media as vehicle control. 9. Incubation. Incubate treated cells at ambient temperature for 20 min., protect from light. 10. Detector. GloSensor post-hNppC luminescence measured using CCD-based camera (Viewlux). NOTES (numbers refer to Sequence numbers above) 1. HEK293 cells expressing hNpr2 and GIP/pGS-40F were grown to 85-95% confluence (48-72 h) in T175 culture flasks (CO2 independent media supplemented with 10% FBS, 1% Pen/Strep antibiotics, and 1 ug/mL puromycin). Trypsinize and harvest cells from T175 culture flasks and filter through 40 um cell strainer. Cells counted with Invitrogen Countess (30,000,000 - 50,000,000 cells/flask). Cells diluted to a final concentration of 375 cells/uL in CO2 independent media and a Millipore multidrop used to dispense 1500 cells per well (4uL/well) into 13 1536-well Greiner White/Solid bottom, high base tissue-culture treated (TC) plates and one Aurora 1536-well Black/Clear bottom, low base, TC plate (for visual inspection of cell health throughout the duration of the assay). 2. Cells incubated for 24 h. at 37C in 95% RH incubator with metal lid having gas-exchange holes. 3. Prepare GloSensor Reagent (Promega): Reconstitute GloSensor luciferase substrate by adding 8.2mL Hepes buffer to 250mg substrate, mix well, protect from light and stored at -80C. Prepare a fresh 12% GloSensor solution in CO2 independent supplemented plating media (see above). Mix well and store at ambient temperature, protected from light. 1uL 12% GloSensor Luciferase Reagent added (2% final concentration) to respective columns of 13 x 1536-well Greiner plate with BioRaptr, 1uL CO2 independent plating media added to respective columns as vehicle control with BioRaptr. 4. Cells incubated for 2 h. at ambient temperature, protected from light with metal lid having gas-exchange holes. 5. 23nL of library compounds or DMSO vehicle control transferred to 13 Greiner white/solid bottom high base, TC plates in 11 interplate 1:3 titrations (see Yasgar, A. et al. 2008) with Pintool. 6. Cells incubated for 30-50 min. at ambient temperature protected from light with metal lid having gas-exchange holes. 7. Read cellular baseline GloSensor luminescence in presence of test library compounds on the ViewLux [Exposure = 10 s.; Gain = High; Speed = Slow; and Binning = 2X.] 8. hNppC peptide agonist solution prepared at 1 mM (in H2O) stock concentration. From this a working dilution was prepared at 6 nM in CO2 Independent media. 1uL of 6 nM hNppC agonist (1 nM final concentration) or CO2 Independent media vehicle control dispensed into respective columns of 13 x Greiner 1536-well white/solid bottom, tissue culture plates with BioRaptr. 9. Cells incubated for 20 min. at ambient temperature, protected from light with metal lid having gas-exchange holes. 10. […]
Also: nearly all actives have a fitted effect of over 70% in size.
Potency is read from the fitted curve at half-maximal effect.

Sequence of Atrial natriuretic peptide receptor 2 (Homo sapiens) (P20594 whole entry, looked up): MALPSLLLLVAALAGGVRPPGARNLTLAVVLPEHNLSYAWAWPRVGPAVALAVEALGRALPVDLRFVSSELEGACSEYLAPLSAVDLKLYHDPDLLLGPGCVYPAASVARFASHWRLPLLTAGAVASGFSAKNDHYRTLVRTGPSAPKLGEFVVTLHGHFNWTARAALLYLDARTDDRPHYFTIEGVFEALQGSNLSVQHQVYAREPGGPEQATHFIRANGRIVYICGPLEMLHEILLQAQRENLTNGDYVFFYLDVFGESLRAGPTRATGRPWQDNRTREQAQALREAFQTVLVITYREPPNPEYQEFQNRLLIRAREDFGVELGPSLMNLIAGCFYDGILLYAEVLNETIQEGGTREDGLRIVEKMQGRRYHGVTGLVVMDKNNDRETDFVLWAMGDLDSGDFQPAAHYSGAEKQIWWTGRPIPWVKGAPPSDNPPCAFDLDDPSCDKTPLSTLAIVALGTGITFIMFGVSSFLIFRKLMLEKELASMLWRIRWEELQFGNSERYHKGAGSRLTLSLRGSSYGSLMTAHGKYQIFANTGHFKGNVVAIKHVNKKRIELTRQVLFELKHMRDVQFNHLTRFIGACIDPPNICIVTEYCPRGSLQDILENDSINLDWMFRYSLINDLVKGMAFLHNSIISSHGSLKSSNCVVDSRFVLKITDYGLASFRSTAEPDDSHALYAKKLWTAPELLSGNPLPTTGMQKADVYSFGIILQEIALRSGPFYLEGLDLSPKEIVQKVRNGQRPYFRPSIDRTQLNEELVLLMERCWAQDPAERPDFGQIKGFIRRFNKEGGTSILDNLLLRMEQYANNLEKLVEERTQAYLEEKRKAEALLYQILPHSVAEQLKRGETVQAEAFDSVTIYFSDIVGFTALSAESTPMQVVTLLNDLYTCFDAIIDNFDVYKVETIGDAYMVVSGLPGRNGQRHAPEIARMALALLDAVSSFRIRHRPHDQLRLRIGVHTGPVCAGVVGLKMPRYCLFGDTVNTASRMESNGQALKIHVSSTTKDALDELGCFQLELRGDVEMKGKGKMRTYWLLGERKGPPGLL

Potency, active:
Cc1ccc(OCc2nc(C3CCN(C(=O)CCc4nc5ccc(Cl)cc5[nH]4)CC3)no2)cc1 24.3 µM
O=c1[nH]c(C2CCCN(Cc3ccccn3)C2)nn1-c1ccc(Cl)cc1 (centres undefined) 10.9 µM
COc1ccc(CN2C(=O)CO[C@H]3CN(Cc4ccc5c(c4)OCO5)C[C@H]32)cc1 31.4 µM
O=C(c1ccc(F)cc1Cl)N1CCC(n2cc(-c3nc(-c4ccccc4)no3)nn2)C1 (centres undefined) 5.44 µM
CN(C)CCNC(=O)C(C)(C)Oc1nn(Cc2cccc(Cl)c2)c2ccccc12 31.4 µM
O=C(c1ccc(Cl)cc1)N1CCCC(n2cc(-c3nc(-c4ccccc4)no3)nn2)C1 (centres undefined) 21.7 µM
COc1ccc(CCNC(=O)c2noc(-c3ccc(C)cc3)n2)cc1OC 21.7 µM
CC(C)c1cc(C(=O)N2CCC(n3cc(-c4ccccn4)nn3)CC2)n(C)n1 19.3 µM
COc1ccc(CC(=O)N2CCC(Cc3nc(-c4ccccc4)no3)CC2)cc1OC 15.3 µM
Cc1nn2c(c1-c1ccccc1-c1ccccc1)N(CC1CC1)CCC2 3.14 µM
COc1ccc(OCC2(C)COc3ccc(C(=O)Nc4cccnc4)cc3N2)cc1 (centres undefined) 35.3 µM
O=C(c1cc(F)ccc1Cl)N1CCN(c2cc(-c3ccc(F)cc3)[nH]n2)CC1 24.3 µM
COc1ccc(-c2noc(CC3CCN(C(=O)Cc4ccc(OC)c(OC)c4)CC3)n2)cc1 5.44 µM
CC1(C(=O)NCc2ccc3c(c2)OCO3)CCc2cnc(NCc3ccccc3)nc21 (centres undefined) 35.3 µM
COc1ccccc1Nc1cnc2ccc(N(C)Cc3cccnc3)nn12 28 µM
O=C(NCc1nnc2cc(-c3nc(C4CC4)no3)ccn12)c1ccc(F)cc1Cl 13.7 µM
Cc1cccc(CN2CCc3nc(C(=O)Nc4ccc(Cl)cc4)oc3CC2)c1 12.5 µM
Cc1ccc2nc(C3CCCN(Cc4ccc(C#N)cc4)C3)[nH]c(=O)c2c1 (centres undefined) 24.3 µM
COc1cccc(-c2noc(CC3CCN(C(=O)c4ccc(F)cc4)CC3)n2)c1 6.11 µM
O=C(c1ccccn1)N1CC(Oc2ccc(-c3noc(C4CC4)n3)cc2)C1 19.3 µM
COc1cccc(NC(=O)Cn2c(N(C)Cc3ccccc3)nc(C)cc2=O)c1 12.2 µM
O=C(c1ccc2cc[nH]c2c1)N1CCC2(CC1)N=C(c1ccc(Cl)cc1)NO2 21.7 µM
CCc1ccc(C(=O)N2CCN(c3cc(-c4ccc(F)cc4)[nH]n3)CC2)cc1 21.7 µM
CN1CCN(C(=O)C(C)(C)Oc2nn(Cc3cccc(Cl)c3)c3ccccc23)CC1 19.8 µM
O=C1NCN(Cc2ccc(Cl)cc2)C12CCN(Cc1ccccc1)CC2 19.3 µM
O=[S+]1([O-])NCC2(CCCN(Cc3ccc(C(F)(F)F)cc3)C2)Oc2ncccc21 (centres undefined) 15.3 µM
COc1ccc(C2Cn3nnc(C(=O)N4CCN(C(=O)c5cccc(Cl)c5)CC4)c3CO2)cc1 (centres undefined) 15.3 µM
O=C1Nc2ccccc2CN(Cc2ccccc2)C12CCNCC2 17.2 µM
CN(Cc1csc(-c2ccccc2)n1)c1cc(C2CC(O)C2)nc(N)n1 (centres undefined) 3.85 µM
O=C(c1ccccc1)N1CCC(C(=O)N2CCC(Cc3nc(-c4ccc(F)cc4)no3)CC2)CC1 19.3 µM
COc1ccc(-c2noc(CC3CCN(C(=O)CC4CCCCC4)CC3)n2)cc1 12.2 µM
Cc1nc(-c2ccncc2)ncc1C(C)Nc1ncnc(C)c1C (centres undefined) 17.2 µM
C1CCC(COCCc2noc(C3CNC3)n2)C1 21.7 µM
CC(C)(C)c1csc(NC(=O)c2ccc3c(c2)OCCN(C2CCC2)C3)n1 35.3 µM
Cc1noc(C)c1-c1cc(-c2ccccc2Oc2ccccc2)cn2cncc12 11.1 µM
O=C(c1ccc(F)cc1F)N1CCN(c2cc(-c3ccc(Cl)cc3)[nH]n2)CC1 19.3 µM
O=C1c2cnc(-c3ccc(Cl)cc3)nc2OCCN1Cc1ccccc1 35.3 µM
CC1=NS(=O)(=O)N(C)C=C1C(=O)OCc1nc(-c2ccc(C)cc2)no1 13.7 µM
COc1cccc(CNC(=O)Cn2c(N(C)Cc3ccccc3)nc(C)cc2=O)c1OC 27.3 µM
O=C(Cc1c[nH]c2ncc(-c3ccccc3F)cc12)N1CCOCC1 15.7 µM
Cc1ccc2c(c1)nc1n2[C@@H](CNS(=O)(=O)c2ccccc2)COC1 31.4 µM
Cc1c[nH]c(CN2CCCC(CCc3ccc(F)cc3F)C2)c(C)c1=O (centres undefined) 3.85 µM
O=C(NCC1CC1)c1nc2c(o1)CCN(Cc1cccc(F)c1F)CC2 28 µM
Cc1ccc(C(=O)N2CCN(c3cc(-c4ccc(Cl)cc4)[nH]n3)CC2)c(C)c1 9.68 µM
O=C(c1ccccc1)N1CCNc2cnc(Nc3cccc(C(F)(F)F)c3)nc2C1 28 µM
Cc1cc(N2CCCC(Cn3cc(Cc4ccccc4)nn3)C2)nc(N)n1 (centres undefined) 9.68 µM
OC1(Cc2cc(-c3ccccc3)no2)CCN(c2ncncn2)CC1 8.62 µM

Potency, inactive:
CCN(CCCNC(=O)c1nnn2cc(-c3ccccc3)[nH]c(=O)c12)c1ccccc1
COc1ccc(C(=O)N2CCC(n3cc(-c4nc(C(C)C)no4)nn3)CC2)cc1F
